An excerpt weighted towards active compounds, which were near 21% of everything screened.
Pf growth 96h: inhibits malaria parasite growth, 96 h; P. falciparum luciferase reporter growth, 96 h; Potency, µM (highest dose often 28.7 µM), usual class: inhibitors; actives 6.9% (n = 320,000); AID 504834
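Compounds incubated with erythrocytes infected by luciferase-expressing P. falciparum (2% hematocrit, 0.05% parasitemia final) for 96 hours, 37 C in 5% CO2. Growth inhibition scored as decreased luciferase luminescence.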
Sm TGR inh: S. mansoni TGR enzyme inhibition. Q962Y6. purified TGR, DTNB reduction, TNB absorbance 405 nm. Potency, µM (highest dose often 114 µM), actives largely listed as inhibitors. actives 3% (n = 360,000). AID 485364; also: nearly all actives have a fitted effect of over 60% in size
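Kinetic colorimetric format: TGR-catalysed, NADPH-driven DTNB reduction monitored via TNB absorbance. Enzyme dispensed at 20 nM; compound exposure 15 min at room temperature before reaction start.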
CHX counter: counter-screen for Shiga toxin inhibitors: cycloheximide protein synthesis inhibition | max response, % | actives 12% (n = 300,000) | cell reporter, cycloheximide protein synthesis inhibition counterscreen; in the data active = max response mostly above about 13%, no sharp cut-off; inactive = mostly below about 14%; also: read at 38.3 µM for the half of the compounds with a filed dose
NS1 inh: influenza NS1 inhibition; Potency, µM (titrated, usually from 46.1 µM); actives 0.4% (n = 270,000); AID 2326; calls by dose curve; also: actives are rising curves; nearly all actives have a fitted effect of over 50% in size
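Growth recovery, yeast-based: influenza A NS1 expressed in S. cerevisiae causes slow growth, and suppressors are detected by OD600. The parent strain without NS1 is used as positive control.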
Shiga toxin inh: blocks Shiga toxin action in Vero cells; Vero cells, Shiga toxin protein synthesis inhibition reporter; inhibition, % at 38.7 µM; actives 9.2% (n = 290,000); in the data active = inhibition mostly above about 28%, no sharp cut-off; inactive = mostly below about 43%
Pf growth 48h: P. falciparum growth inhibition at 48 hours (one generation) | Potency, µM (top dose mostly 28.7 µM), usual class: inhibitors | actives 5.9% (n = 310,000) | AID 504832 | P. falciparum luciferase growth in erythrocytes, 48 h
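Firefly luciferase activity from engineered P. falciparum reports growth; inhibitors lower the luminescent signal. Cultures contained 2% hematocrit erythrocytes at 0.1% final parasitemia.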
Each line names hits and unclear results; the compound was inactive in the other large screens. Unless noted, calls follow the shape of the dose curve; as a rule, active = well fitted curve in the direction sought with a large enough effect; inconclusive = small, poorly fitted or top-dose-only effect, or another doubt; inactive = no such curve, though single readings can be large; an effect the other way counts as inactive or inconclusive.

O=C(NCC(c1ccco1)N1CCc2ccccc21)c1ccccc1F (configuration not stated)	Pf growth 96h inconclusive, Pf growth 48h inconclusive (no result: CHX counter, NS1 inh, Shiga toxin inh)
CCOC(=O)c1nn(-c2ccc(C)c(C)c2)cc1O	CHX counter 42, Shiga toxin inh 94 (no result: Pf growth 96h)
O=S(=O)(/N=C(/Nc1cc(N2CCOCC2)ncn1)c1ccc(F)cc1)c1ccccc1	none (no result: Pf growth 96h)
Cc1c(C(=O)NCc2ccccc2Cl)sc2nc[nH]c(=O)c12	none (no result: Pf growth 96h, CHX counter, NS1 inh, Shiga toxin inh, Pf growth 48h)
CCOC(=O)c1c(NC(=O)COC(=O)c2ccccn2)sc2c1CCC2	none
Cc1csc(NC(=O)CSc2nnnn2C)n1	Pf growth 96h 9.3µM, CHX counter 25, Shiga toxin inh 53
O=C(NC1CCCC1)C(c1ccc(F)cc1)N(C(=O)Cc1cccs1)c1ccc2c(c1)OCCO2 (configuration not stated)	none
Cc1ccc(-c2noc(N=O)c2NO)cc1	Pf growth 96h inconclusive, Pf growth 48h inconclusive
CCCCC(=O)N(c1ccc(C(=O)O)cc1)c1nc(-c2ccc(Cl)cc2)c(CC)s1	Pf growth 96h inconclusive, Pf growth 48h 2.3µM (no result: Sm TGR inh)
O=C(CSc1nnc(C2CC2)n1C1CC1)Nc1cccc(Br)c1	Pf growth 48h inconclusive (no result: CHX counter, NS1 inh, Shiga toxin inh)
Cc1cccc(-c2cnn(-c3cccc([N+](=O)[O-])c3)c2N)c1	CHX counter 22.3
CC1CCN(C(=O)CCc2ccc(Oc3cc([N+](=O)[O-])cc([N+](=O)[O-])c3)cc2)CC1	Pf growth 96h inconclusive
CCOc1ccc(C(C)NC(=S)NCc2ccc(Cl)cc2)cc1 (configuration not stated)	Pf growth 96h 5.2µM, Pf growth 48h inconclusive
CC(C)(C)OC(=O)NNC(=O)c1cccs1	none (no result: NS1 inh)
COc1ccc(-c2[nH]ncc2C(=O)NCc2ccc(F)cc2)cc1	none (no result: Pf growth 96h, CHX counter, NS1 inh, Shiga toxin inh, Pf growth 48h)
CN(CC1CCCO1)S(=O)(=O)c1ccc(C(=O)Nc2nccs2)cc1 (configuration not stated)	Pf growth 96h inconclusive, CHX counter 24, Shiga toxin inh 22, Pf growth 48h inconclusive
CCN1CCN(c2ccc(NC(=O)c3ccccc3F)cc2Cl)CC1	CHX counter 19, Shiga toxin inh 115 (no result: NS1 inh)
Cc1cc(C)nc(N2CCC(C(=O)Nc3ccc4c(c3)CCC4)CC2)n1	Pf growth 96h 12µM
COc1ccc(Nc2cc(C)nc(NCc3ccccc3)n2)cc1	Pf growth 96h 1.65µM, Pf growth 48h 0.465µM
COCCNC(=O)c1ccc(CS(=O)(=O)c2ccccc2C)o1	none
COc1ccc(/C=N/NC(=O)c2ccc(O)cc2)cc1CN1CCCc2ccccc21	Pf growth 96h 2.3µM, NS1 inh inconclusive, Pf growth 48h inconclusive
O=C1C2C3C=CC(C3)C2C(=O)N1c1nc2ccccc2s1 (configuration not stated)	Pf growth 96h 8.28µM
CC(C)N1CCN(Cc2cccn2-c2ccccn2)CC1CCO (configuration not stated)	none
CC(C)CCC1(CCNC(C)c2cccs2)CCOC(C)(C)C1 (configuration not stated)	Pf growth 96h 13.1µM, Pf growth 48h inconclusive
Cc1ccc(-n2c(=O)c3c(c4cc(C)ccc4n3C)n(CC(=O)c3ccc(Cl)cc3)c2=O)cc1	none (no result: Pf growth 96h, CHX counter, NS1 inh, Shiga toxin inh, Pf growth 48h)
Cc1ccccc1N=C/C=C1/C=C(c2ccccc2)OC(C)(C)O1	Pf growth 96h inconclusive, Pf growth 48h inconclusive
CC1=CC(C)C2(CO)COC(c3cccnc3)C1C2C (configuration not stated)	none
O=C(Nc1cc(N2CCCCC2)ncn1)c1ccc(F)cc1	Pf growth 96h inconclusive, CHX counter 26 (no result: Sm TGR inh)
C/C(=C\c1ccc(Br)cc1)C(=O)c1c(C)cc(C)[nH]c1=O	Pf growth 96h 10.4µM
CN(C)c1ccc(CC2C(=O)Nc3ccccc32)cc1 (configuration not stated)	Pf growth 96h inconclusive, Sm TGR inh 14.1µM, CHX counter 21.8, Shiga toxin inh 49.9, Pf growth 48h inconclusive
CCOCCC(=O)Nc1nnc(CCc2ccccc2)s1	none
Cc1cc(SCc2ccc(Br)cc2)nc(=O)[nH]1	CHX counter 39.9
O=[N+]([O-])c1cc(/C=N\Nc2nc(-c3ccccc3)cs2)ccc1O	CHX counter 23, Pf growth 48h 12µM (no result: NS1 inh)
Cc1cc(C(=O)COC(=O)CN=C2NS(=O)(=O)c3ccccc32)c(C)n1CCc1ccc(Cl)cc1	none
COc1ccc(/C=C(/CC(=O)NCc2ccc(Cl)cc2)c2nc3ccccc3s2)cc1	Pf growth 96h inconclusive, CHX counter 19
Cc1ccc(CCN2CC(C(=O)NCCN3CCOCC3)CC2=O)cc1 (configuration not stated)	Pf growth 96h 12µM
O=C(CSc1nnc(Cc2ccccc2)n1C1CCCCC1)N1CCOCC1	Pf growth 96h inconclusive, CHX counter 16.2
CCC(=O)Nc1ccc(C(=O)NNC(=O)c2ccc(C)cc2)cc1	none
O=C(Nc1ccc2c(c1)OCO2)C1CCCCN1S(=O)(=O)c1ccc(F)cc1 (configuration not stated)	Pf growth 96h 9.3µM
